Experimental data as given in PubChem BioAssay AID687014 (The Scripps Research Institute Molecular Screening Center, 2013).
The campaign covered roughly 370,000 compounds. About 6,800 (1.8%) were called active. The list comes from a sample in which actives are over-represented; it also holds similar structures and randomly drawn compounds. Values without a mark were called inactive.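 Rule for the calls: active = activation above a cutoff set at the mean of all screened compounds plus 3 SD (cut at about 10% in these data); inactive = the rest.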

Tested on: Nuclear hormone receptor DAF-12 (Heterodera glycines), GAL4 fusion
Test: H. glycines DAF-12 receptor agonists, primary screen, cell-based, luminescence, HEK293, GAL4 fusion, UAS-luciferase (AID 687014);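 note: 0% = DMSO wells and 100% = sodium butyrate wells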
Conditions: HEK293 GAL4-hgDAF12 UAS-luciferase reporter, agonist luminescence; at 6.8 µM; active compounds read high; normalized to butyrate control

SMILES	activation
O=C(O)C1C2C=CC(O2)C1C(=O)Nc1ccccn1 (stereo unspecified)	0.96%
CCC(=O)Nc1ccc2c(c1)C(=O)N(C)[C@H]1CC[C@H](CC(=O)NCCOC)O[C@@H]1CO2	-3.11%
O=C(Cc1ccccc1)Nc1ccc(C(=O)Nc2ccccc2C(=O)O)cc1	0.23%
CCCN(C(=O)CSc1nnc(N)s1)c1c(N)n(Cc2ccccc2)c(=O)[nH]c1=O	-3.79%
O=C(Nc1nnc(SCc2c(Cl)cccc2Cl)s1)C1CCCO1 (stereo unspecified)	3.2%
Cc1ccc(-c2nnc(SCC(=O)Nc3ccc(Oc4ccccc4)cc3)n2Cc2ccco2)cc1	-0.14%
CC(C)(C)OC(=O)N[C@H](C(=O)OC(C)(C)C)c1ccc(Br)cc1	2.51%
Oc1cccc2ccc(/C=C/c3ccc(Br)s3)nc12	20.9% (active)
N#CC1(Nc2ccc3c4c(cccc24)CC3)CCCCC1	-2.54%
O=C(c1cc(-c2cccs2)on1)N1CCCCC1	10.8% (active)
O=C(CSC1CC(=O)N(CCc2ccccc2)C1=O)Nc1ccc(Cl)cc1 (stereo unspecified)	3.22%
CSCCC(NC(=O)c1ccco1)C(=O)Nc1cc(C)ccn1 (stereo unspecified)	11.9% (active)
O=C1CC(c2ccc3c(c2)OCO3)N=C2N(CC3CC3)C/C(=C/c3ccccc3)N12 (stereo unspecified)	-2.7%
CC(OC(=O)CNC(=O)c1ccco1)C(=O)Nc1ccc(Cl)cn1 (stereo unspecified)	1.56%
O=C(COc1ccc(S(=O)(=O)N2CCCC2)cc1[N+](=O)[O-])N1CCCCC1	-0.16%
CC(=O)Nc1ccc(NC(=S)NC(=O)c2ccc([N+](=O)[O-])c(C)c2)cc1	-2.56%
COC(=O)C1CN(CC(C)C)CCS(=O)(=O)N1Cc1ccc(C)cc1 (stereo unspecified)	-0.71%
COCC(=O)N1CCCC(C(=O)c2ccc(C(F)(F)F)cc2)C1 (stereo unspecified)	-2.29%
O=[N+]([O-])c1cc(S(=O)(=O)N2CCCC2)ccc1NN=C1CCCC1	15.3% (active)
C=C1C(C(C)C)N(C)C2=NC(c3ccccc3)CC(=O)N12 (stereo unspecified)	-2.06%
CC(C)C(=O)Nc1cccc(C(=O)Nc2ccc3c(c2)OCO3)c1	14.9% (active)
CC1(C(=O)Nc2cccc(Oc3ccccc3)c2)CCN1Cc1ccccc1Cl (stereo unspecified)	-0.38%
Cc1ccc(Cn2cc(CN3[C@@H](CC(C)C)COc4ccc(Cl)cc4S3(=O)=O)nn2)cc1	0.41%

SMILES	activation
Clc1ccc(-c2cc(-c3ccccn3)on2)c(Cl)c1	11.2% (active)
COc1cc(/C=N/O)ccc1OCc1ccc([N+](=O)[O-])cc1	19.8% (active)
Cc1cc2nc(SCCN3CCOCC3)[nH]c2cc1C	11.8% (active)
CCCCNC(=O)C[C@@H]1C(=O)N(CCc2ccc(Cl)cc2)C2=CCCC[C@]21C(=O)OCC	-1.77%
CC(C)c1ccc(C=NNc2ccc([N+](=O)[O-])cn2)cc1	16.8% (active)
O=C(CCc1ccccc1)Nc1ccc(NC(=O)C2CC2)nc1	-1.22%
O=C(COc1cccc(F)c1)Oc1ccc(C(=O)c2ccccc2)cc1	3.93%
Cc1ccc(Nc2nc(-c3ccc(O)cc3O)cs2)nc1	11% (active)
COC(=O)c1cccc(Cn2ccc3ccc(-c4ccc5ccn(C(=O)C6CCCCC6)c5c4)cc32)c1	3.04%
CC(C)(C)C(=O)c1cnc(Nc2ccccc2)s1	15.3% (active)
CC(=O)N1CCCN(C2=Nc3ccccc3Sc3ccccc32)CC1	-3.68%
Cc1ccc(NC(=O)CNCc2ccccn2)cc1S(=O)(=O)N(C)C	3.01%
O=C1Oc2ccccc2C(=O)/C1=C/c1ccccc1O	-1.59%
COC[C@@H]1CCCN1c1ccc2c(c1)O[C@H](C)CCN(C1CC1)S2(=O)=O	1.95%
S=c1[nH]nc(/C=C/c2ccccc2)o1	4.59%
CCOC(=O)CNC(=O)CSc1ncccc1-c1nc2ccccc2[nH]1	-0.67%
Cc1ccc(NC(=O)C(=O)NCC2CCN(C(=O)c3cccc([N+](=O)[O-])c3)CC2)cc1	1.22%
CC(=O)c1ccc(NC(=O)c2sc3nc4n(c(=O)c3c2C)CCCCC4)cc1	6.99%
Cc1ccc(S(=O)(=O)N(C)C)cc1NC(=O)COC(=O)C1COc2ccccc2O1 (stereo unspecified)	1.41%
O=C(Nc1cccc(Cl)c1N1CCOCC1)c1ccc2c(c1)OCCO2	-1.47%
C[C@H]1CCC/C=C/C(=O)c2c(O)cc(O)cc2CC(=O)O1	-13.8%
O=C(CNC(=O)c1ccccc1F)c1ccc(Br)cc1	11.4% (active)
CC(=O)c1cccc(NC(=O)[C@@H](NC(N)=O)C(C)C)c1	-2.72%

SMILES	activation
COC(=O)Cc1nnn2c1[C@H](C)[C@H](c1ccccc1Br)OCC2	-0.72%
Cc1ccc(-c2csc(-c3c[nH]c4ccccc34)n2)cc1	13.1% (active)
Cc1cc(C)c2nc(N3CCC(C(=O)NCCN4CCOCC4)CC3)sc2c1	1.84%
Cc1ccc(NNC(=O)c2cccs2)cc1Cl	1.51%
O=C(Nc1ccc(S(=O)(=O)N2CCc3ccccc3C2)cc1)c1ccccc1	-0.73%
CC(C)C[C@H](NC(=O)C1CC(=O)N(c2ccc3c(c2)OCCO3)C1)C(=O)NC1CCCC1 (stereo partly specified)	-2.12%
C/C(=N\Nc1nc2ccccc2[nH]1)c1cccs1	12.3% (active)
CCOC(=O)c1ccc2c(c1)nc(SCC(=O)NC(C)C)n2CC	-0.22%
CCCCNc1ccc(C(=O)Nc2cccc(C)n2)cc1[N+](=O)[O-]	1.4%
CCN(C(=O)CSc1ncnc2c1cnn2-c1ccccc1)C1CCS(=O)(=O)C1 (stereo unspecified)	1.12%
Fc1ccc(-c2ccc(CNCc3ccccn3)o2)cc1Cl	-0.65%
Clc1cccc2c1C1CC2CCN1Cc1ccccc1 (stereo unspecified)	0.38%
O/N=C(\c1ccc2c(c1)OCCO2)C1CCCCC1	-1.1%
O=C(CSc1nc2ccccc2n1Cc1ccccc1Cl)N/N=C\c1c[nH]c2ccccc12	0.95%
O=C(c1ccc(Cl)cc1)n1cnc2ccccc21	0.03%
CC1CC(C)CN(CCC(=O)Nc2ccc3c(c2)CCC3)C1 (stereo unspecified)	-2.86%
N[C@@H](Cc1ccccc1)C(=O)N1CCC[C@@H]1C(=O)N1CCC2CCN(S(=O)(=O)c3ccccc3)CC21 (stereo partly specified)	2.75%
O=C(CCc1ccccc1)Nc1nn[nH]n1	0.42%
CC12CCC(C(=O)N3CCN(c4ncccn4)CC3)(c3nc4ccccc4nc31)C2(C)C (stereo unspecified)	-2.77%
CCOCCCNC(=O)c1cc2c(=O)n3ccccc3nc2s1	3.33%
CC(C)(C)OC(=O)NCc1cc(F)ccc1/C=C/S(=O)(=O)NCCc1ccccc1	0.64%
CCCCCCCCN1C(=O)[C@@H](CC(=O)NCCCC)C[C@@]2(C(=O)OC)C1=C[C@H](C(C)(C)C)O[C@@H]2C	0.13%
COc1cccc(C(=O)Nc2ccc3nc4n(c(=O)c3c2)CCCCC4)c1	4.15%

SMILES	activation
CC(C)[C@H]1COCCS(=O)(=O)N1Cc1ccccc1-c1cccc2c1sc1ccccc12	2.06%
CC(c1c[nH]c2ccccc12)c1c(-c2ccccc2)n(C)c2ccccc12 (stereo unspecified)	0.36%
CCOC(=O)CNC(=O)N(C)[C@H]1C[C@H]2c3[nH]c4c(-c5ccc6c(c5)OCO6)cccc4c3CCN2C(=O)[C@H]1[C@H](C)O	-1.8%
Oc1ccccc1-c1cc(-c2ccc(Cl)cc2)n[nH]1	20.1% (active)
CC(C)N1CCCCC(NC(=O)C(C)(C)C)C1=O (stereo unspecified)	0.58%
CC(C)C(C)NC(=O)COc1ncnc2ccccc12 (stereo unspecified)	1.57%
CCOC(=O)/C=C/c1ccccc1O	2.77%
O=c1oc(-c2ccccc2NS(=O)(=O)c2ccc(Cl)cc2)nc2ccccc12	0.61%
CS(=O)(=O)N1CCN(c2cccc(Cl)n2)CC1	-0.95%
COc1ccccc1Cc1c(-c2ccc(F)cc2)nc2ccc(C)cn12	9.36%
Cc1ccc(C(=O)NNc2ncnc3ccccc23)cc1	16% (active)
C[C@H](O)[C@@H]1CN2CCc3ccc(-c4ccc5c(c4)OCO5)cc3[C@@H]2C[C@@H]1N(C)C(=O)C1CCCCC1	5.63%
CSc1ccc(/C=N/NC(=O)c2cccc(Cl)c2)cc1	15.8% (active)
O=C(NN=Cc1ccccc1)c1ccccc1	12.9% (active)
CC(C)n1c(O)c(N=Nc2ccccn2)c2ccccc21	1.77%
COC(=O)C[C@H]1C=C[C@@H](NS(=O)(=O)c2ccc(C)cc2)[C@@H](CO)O1	3.19%
CCc1ccccc1NC(=O)CSc1nnc(-c2cccs2)o1	2.52%
Nc1ncnc2c1ncn2[C@@H]1O[C@H](C(=O)N2CCSC2)[C@@H](O)[C@H]1O	-0.23%
COC(=O)[C@@]12CCCCC=C1N(CCc1ccc(Cl)cc1)C(=O)[C@H]2CC(=O)NCc1ccc(OC)c(OC)c1	-3.28%
CCOc1ccc(Oc2c(Cl)cnn(-c3ccc(C)cc3)c2=O)cc1	1.52%
CC(=O)Nc1ccc(NC(=O)CSc2nnnn2C2CCCCC2)cc1	0.66%
CC(=O)N1C[C@@H](CO)[C@@H](N(C)C(=O)C(C)(C)C)C[C@H]1c1ccccc1Br	4.28%
